Laboratory results as given in PubChem BioAssay (NCI).
This is part of a sample that, as a whole, favours compounds with a hit. Of some 79,000 tested, about 15% had one in any assay. The source made the active and inactive calls. No stated cut-off is given here; in the data, active means growth inhibition above about 70%; inactive means the rest.

Experiment: NCI Yeast Anticancer Drug Screen. Data for the sgs1 strain (AID 173);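 further: 0% = growth of vehicle-only control cultures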
Details: S. cerevisiae sgs1 mutant, active compounds read high
Method: Growth inhibition of yeast strains with defined genetic alterations is measured as a screen for potential anti-cancer activity. Selected strains with alterations in DNA damage repair or cell cycle control were exposed to compounds and growth inhibition was measured relative to vehicle treated controls. The strain used in this assay is sgs1

Measured: growth inhibition

Clc1cc(-c2ccccc2)nc2ccccc12
inactive: at 1.2 µM -9% | at 3.7 µM -12% | at 11.0 µM -9% | at 33.0 µM 42%
active: at 100.0 µM 82%

C/C=C/[P+](c1ccccc1)(c1ccccc1)c1ccccc1
active: at 100.0 µM 89%
inactive: at 1.2 µM 19% | at 3.7 µM 31% | at 11.0 µM 55% | at 33.0 µM 61%

Cc1cccc(/C=N\NC(=S)N2CCCCC2)n1
active: at 3.7 µM 93% | at 11.0 µM 98% | at 33.0 µM 99% | at 100.0 µM 98%
inactive: at 1.2 µM 2%

Cc1cc(Cl)ccc1NC(=O)/C(Cl)=C1/Sc2ccccc2NC1=O
inactive: at 1.2 µM -1% | at 3.7 µM 2% | at 11.0 µM 4% | at 33.0 µM 7% | at 100.0 µM 31%

COC(=O)/C=C1/OC(c2ccc(Br)cc2)=C(Br)C1=O
inactive: at 1.2 µM -18% | at 3.7 µM -16% | at 11.0 µM -17% | at 33.0 µM -27% | at 100.0 µM 16%

Cc1cccc(/C=N/NC(=S)N(C)CCc2ccccn2)n1
active: at 1.2 µM 97% | at 3.7 µM 98% | at 11.0 µM 99% | at 33.0 µM 99% | at 100.0 µM 98%

Cc1cc(OCc2ccccc2)ccc1[N+](=O)[O-]
active: at 100.0 µM 88%
inactive: at 1.2 µM 11% | at 3.7 µM 16% | at 11.0 µM 6% | at 33.0 µM 38%

CN(C)c1ccc(N=Nc2ccccn2)cc1
inactive: at 1.2 µM -6% | at 3.7 µM 5% | at 11.0 µM 25%
active: at 33.0 µM 88% | at 100.0 µM 94%
